Test results taken from PubChem BioAssay (NCI).
Compounds without any hit were thinned out: in the full panel of roughly 79,000, 15% have a hit. Activity calls are given as the source filed them. Cut-off read from the data, not from the text of the source: active = growth inhibition above about 70%; inactive = the rest.

Legend:
[1] = NCI Yeast Anticancer Drug Screen. Data for the rad50 strain (AID 155);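 note: 0% = growth of vehicle-only cultures of the same strain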; settings: S. cerevisiae rad50 strain growth inhibition; at 50.0 µM; stronger effect = higher value
In short: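 Compounds were tested on a yeast strain with an engineered DNA damage repair alteration; the reported value is growth inhibition normalised to vehicle treatment.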

[2] = NCI Yeast Anticancer Drug Screen. Data for the mec2-1 strain (AID 157); settings: S. cerevisiae mec2-1 strain, at 50.0 µM, stronger effect = higher value
In short: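 Vehicle-treated cultures served as reference for growth inhibition of compound-exposed mec2-1 yeast.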

[3] = NCI Yeast Anticancer Drug Screen. Data for the sgs1 mgt1 strain (AID 161);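 note: 0% = growth of cultures given vehicle only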; settings: S. cerevisiae sgs1 mgt1 strain, at 50.0 µM, stronger effect = higher value
In short: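 Genetically altered yeast, compound exposure, growth inhibition relative to vehicle.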

[4] = NCI Yeast Anticancer Drug Screen. Data for the cln2 rad14 strain (AID 165);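 note: 0% = growth equal to vehicle treated cultures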; settings: S. cerevisiae cln2 rad14 strain, at 50.0 µM, stronger effect = higher value
In short: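 Each compound was tested on cln2 rad14 yeast. Inhibition of growth was calculated against vehicle-exposed controls.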

[5] = NCI Yeast Anticancer Drug Screen. Data for the bub3 strain (AID 167); settings: S. cerevisiae bub3 mutant strain, at 50.0 µM, stronger effect = higher value
In short: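 Growth of a checkpoint-deficient yeast mutant is measured after compound exposure. Values represent inhibition relative to vehicle.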

[6] = NCI Yeast Anticancer Drug Screen. Data for the mlh1 rad18 strain (AID 175); settings: S. cerevisiae mlh1 rad18 strain growth inhibition; at 50.0 µM; stronger effect = higher value
In short: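 Vehicle-treated cultures served as the reference for growth inhibition in a yeast strain carrying DNA damage repair alterations exposed to each compound.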

Measured: growth inhibition

CCOC(=O)C(=Cn1c(=S)[nH]c2cc(C)ccc21)C(=O)OCC
inactive: [1] -19.8% | [2] -39.1% | [3] -16.2% | [4] 13.6% | [5] 0.1% | [6] -11.8%

O=C(/C=C\c1ccccc1Cl)/C=C/c1ccccc1Cl
inactive: [1] 11.2% | [2] 2.75% | [3] -4.6% | [4] -42.3% | [5] -0.35% | [6] 11.8%

CC1C=C(Br)C(=O)C(n2cnc3c(=O)n(C)c(=O)n(C)c32)O1 (stereo unspecified)
inactive: [1] 24.1% | [2] 13.5% | [3] 18.8% | [4] 8% | [5] 10.9% | [6] 34%

COc1cc2c(cc1OC)C1(c3ccccc3)ON=C(c3ccccc3)N1CS2 (stereo unspecified)
inactive: [1] -14.1% | [2] -12.4% | [3] 8.95% | [4] -32.4% | [5] -7.05% | [6] -11.1%

ClCC/C(=C(/Cl)c1ccccc1)c1ccccc1
inactive: [1] -0.65% | [2] 5.6% | [3] 6.65% | [4] 4.8% | [5] -14.3% | [6] 3.1%

O=C(O)c1onc2ccccc12
inactive: [1] -17.9% | [2] -15.1% | [3] -35.2% | [4] -7.7% | [5] -5.15% | [6] -29.8%

O=C(NCC(CC(NC(=O)c1ccccc1)C(=O)O)NC(=O)c1ccccc1)c1ccccc1 (stereo unspecified)
inactive: [1] -20.5% | [2] -4.85% | [3] -11.4% | [4] 16% | [5] -5.9% | [6] 0.9%

COc1ccc(C2c3cc4c(cc3OC3(N5CCCC5)CCCC23)OCO4)c(OC)c1 (stereo unspecified)
inactive: [1] 0.85% | [2] -6.8% | [3] -1.5% | [4] 14.2% | [5] 15.2% | [6] 11.6%

COC(=O)CC1C=CC(OC)[C@@]2(C)C(=O)C=C(C)C(=O)[C@@H]12 (stereo partly specified)
inactive: [1] 4.85% | [2] -1.95% | [3] 18.6% | [4] -16.6% | [5] 3.8% | [6] 3.15%

COc1ccc(C(=O)Nc2ccn(CCOC(=O)c3ccc(OC)cc3)c(=O)n2)cc1
inactive: [1] -25.9% | [2] 16.9% | [3] -3.1% | [4] -4% | [5] 2.8% | [6] -3.55%

CCOC(=O)c1cnc2c(ccc3ncccc32)c1Cl
inactive: [1] -13.9% | [2] -7.45% | [3] 15.8% | [4] 25.2% | [5] 7% | [6] 27.1%

CC(C)=CCN1c2ccccc2NC(=O)CC1C (stereo unspecified)
inactive: [1] -24.1% | [2] -66.7% | [3] -6.55% | [4] 4.5% | [5] -10.9% | [6] -14.9%

c1ccc2c(c1)ccc1nc3c4ccccc4c4ccccc4c3nc12
inactive: [1] 13.6% | [2] -2.85% | [3] -6.9% | [4] -3.45% | [5] 13% | [6] 13.8%

Nc1ncnc2c1nnn2C1C=CC(CP(=O)(O)O)C1 (stereo unspecified)
inactive: [1] 2.65% | [2] 8.25% | [3] 12.9% | [4] 13.2% | [5] -4.5% | [6] 27.7%

Cc1ccc(S(=O)(=O)Cc2c(C)cc(C)cc2C)cc1
inactive: [1] 12.3% | [2] 3.8% | [3] -2.25% | [4] -30.9% | [5] -10.6% | [6] 1.15%

CC(=S)NNC(=O)c1ccncc1
inactive: [1] -14.1% | [2] 6.05% | [3] -8.2% | [4] -1.15% | [5] -20.1% | [6] -14.9%

CCN(Cc1cc(Cl)cc(C)c1O)Cc1c(O)ccc2ccccc12
active: [1] 99.5% | [2] 99.2% | [3] 99.3% | [4] 99.3% | [5] 98.6% | [6] 99.7%

CC1CN(c2ccccc2)NC1=O (stereo unspecified)
inactive: [1] 0.4% | [2] -32.7% | [3] 0.05% | [4] 27.1% | [5] -19.6% | [6] -7.55%

CCOC(=O)C1=C(C)NC(=O)NC1c1cccc(OC)c1O (stereo unspecified)
inactive: [1] 11% | [2] 0.15% | [3] 16.7% | [4] 9.7% | [5] 30.8% | [6] 18.1%

CCN(CC)c1ccc(CO)cc1
inactive: [1] 7.65% | [2] 4.8% | [3] -22.8% | [4] -9.85% | [5] -1.05% | [6] -13.2%

CCOC(=O)NC(OCCN(C)C)(C(F)(F)F)C(F)(F)F
inactive: [1] -32.4% | [2] 25.9% | [3] -53.5% | [4] 3.3% | [5] -4.15% | [6] 31.1%
